# Screening data as filed in PubChem.
# HCV inh – blocks hepatitis C virus; Huh7.5.1 HCVcc-Cre infection, luciferase reporter, 44 h; 340,000 compounds, 3.4% hits; Potency, µM (doses to about 41.8 µM), for inactives: at the top dose activity change, negative = inhibition, actives largely listed as inhibitors; active means well fitted inhibition curve with a large enough effect; inconclusive means small, poorly fitted or top-dose-only effect, or another doubt; inactive means no such curve, though single readings can be large or run the other way; further: potency means the concentration at half of the fitted maximal effect
#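 After 44 h co-culture of compound, cells and HCVcc-Cre (~0.5 moi), substrate is added for 15 min at room temperature and luciferase measured over 15 sec. Cells were seeded at 1,000/well and pre-cultured 4 h.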
# HCMV inh – blocks human cytomegalovirus replication; HFF cells, HCMV-luciferase reporter, 72 h; hits give low values; activity change, negative = inhibition, % at 57.5 µM; 410,000 compounds, 4.5% hits; AID 1259415; in the data active means activity change below about -60%; inconclusive means no clear call, values can overlap the other calls; inactive means above about -39%
#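 Compounds were evaluated in HFFs infected with an HCMV luciferase reporter virus (MOI 1 PFU/cell). Luciferase in lysates collected 72 h post infection served as the replication measure.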
# LASV entry inh – inhibitors of Lassa virus binding or cell entry. Lassa virus pseudotype entry inhibition, cell reporter. Potency, µM (series often up to 37.9 µM), for inactives: top-dose activity change, negative = inhibition, hits mostly inhibitors. 300,000 compounds, 1.2% hits; calls by dose curve; tested in HEK293 cells; further: potency means the concentration at half of the fitted maximal effect; nearly all actives have a fitted effect of over 50% in size
# Marburg entry inh – inhibitors of Marburg virus binding or cell entry. Marburg virus pseudotyped entry inhibition, cell reporter. 300,000 compounds, 1.8% hits. Potency, µM (titrated, usually from 37.8 µM), inactives show at the highest dose activity change, negative = inhibition, hits mostly inhibitors. AID 540276; calls by dose curve; tested in HEK293 cells; further: potency means the concentration at half of the fitted maximal effect
# FMDV antiviral – antivirals against foot and mouth disease virus | FMDV antiviral cell-based qHTS | Potency, µM (titrated, usually from 57.9 µM), inactives show top-dose activity change, negative = inhibition, actives largely listed as inhibitors | 410,000 compounds, 1.2% hits; calls by dose curve; tested in HEK293T cells; further: read-out not given here; potency means the concentration at half of the fitted maximal effect; nearly all actives have a fitted effect of over 45% in size
# * = called active by the depositor; ? = inconclusive; nt = no result given; [ ] = dose if it differs, or a comment. In the library only some 7.9% were active in any assay of this set; here they are far more common. On the % scale 0 is the no-effect control and ±100 the full control effect.
SMILES,HCV inh,HCMV inh,LASV entry inh,Marburg entry inh,FMDV antiviral
CC(CNC(=O)c1ccc2nc(CCc3ccccc3)oc2c1)c1ccccc1 (stereo not drawn),nt,27,-28%[46.1 µM],nt,-4%
Cc1ccc(C(=O)Nc2cnc3ccccc3c2)cc1,-14%,-81*,5µM*,?,3.5µM*
CCOc1cc(C(=O)Nc2cc(C)ccc2C)ccc1OCC(=O)N1CCCCC1,-18%,-71*,7%,0%,0%
CC(C)CC(=O)Nc1cc(-c2ccccc2F)nn1-c1ccccc1,nt,3,-17%[46.1 µM],nt,9%
CC1CN(c2ncnc3c2c(-c2ccccc2)cn3-c2ccc(F)cc2)CC(C)O1 (stereo not drawn),10µM*,8,?,?,?
CSc1cccc(Nc2cc(C(=O)NCCc3ccc(Cl)cc3)c3ccccc3n2)c1,nt,-102*,-9%[46.1 µM],?,-30%
Cc1oc2ncn(CC(C)C)c(=O)c2c1C(=O)N1CCN(c2ccc(F)cc2)CC1,nt,3,26%[46.1 µM],nt,-6%
CC(C)(Oc1ccc(Cl)cc1)C(=O)N1CC2ON=C(c3c(F)cccc3Cl)C2C1 (stereo not drawn),nt,-25,nt,nt,nt
COc1ccc(/C=C/C(=O)Nc2ccncc2)cc1OC,-25%,6,6%[46.1 µM],-8%[46.1 µM],-10%
O=C(CN1CCN(c2ccccc2)CC1)Nc1ccc(OCc2ccccc2)cc1,11µM*,nt,?,?,0%
CCOC(=O)c1cnc(SCC(=O)NCc2cccs2)nc1N,-5%,-38,22%,12%,nt
Cc1ccc(C)c(Cn2c(=O)c3c(nc4n3CCN4c3ccc(F)cc3)n(C)c2=O)c1,nt,-29,23%[46.1 µM],nt,-1%
CCC(=O)c1ccccc1OCC(=O)Nc1c(C)cccc1C,4%,46,-2%,4%[46.1 µM],-15%
CCOC(=O)c1c(C)[nH]c(C(=O)OCC(=O)NC(C)(C)C)c1C,14µM*,-80*,?,-6%[46.1 µM],-26%
CCOc1ccc(NC(=O)Nc2c[nH]c(=O)[nH]c2=O)cc1,nt,10,0%[46.1 µM],2%[46.1 µM],0%
COc1ccc(S(=O)(=O)N2CCCCC2)cc1NC(=O)CN(Cc1ccco1)Cc1ccco1,10µM*,-70*,nt,nt,?
O=c1c2c(nc3c(-c4ccc(Cl)cc4)c[nH]n13)CCC2,?,-77*,?,?,-15%
COc1ccc(/C=C\c2onc(C)c2S(=O)(=O)N2CCC(C(=O)Nc3cccc(OC)c3)CC2)cc1,nt,-27,?,?,14µM*
CCOC(=O)[C@]12Cc3cc(C)ccc3[C@H]1N(C(C)C)C(=O)c1ccccc12,nt,-98*,nt,nt,10µM*
CC(C)C(=O)Nc1cccc(NC(=S)NC(=O)c2ccc(Cl)cc2)c1,?,-73*,-29%,?,?
C#CCNc1ccc2c(c1)OC[C@H](C)NS2(=O)=O,nt,nt,13%[46.1 µM],nt,nt
Cc1ccc(NC(=O)c2sc3ncnc(N4CCN(c5ccccn5)CC4)c3c2C)c(C)c1,?,?,nt,nt,-13%
CCCCc1nc2ccccc2n2c(-c3ccc(C)cc3)c3c(=O)n(C)c(=O)n(C)c3c12,nt,9,?,-2%[46.1 µM],-4%
COc1ccc(NC(=O)c2sc(SCc3ccccc3)nc2N)cc1,14%,6,?,-2%,-7%
O=C(N/N=C/c1cc(Cl)ccc1O)c1ccc(Br)cc1,3.2µM*,-102*,10µM*,?,6%
SMILES,HCV inh,HCMV inh,LASV entry inh,Marburg entry inh,FMDV antiviral
COc1ccccc1NC(=O)CN1CCN(CC(=O)Nc2ccc(F)cc2)CC1,?,15,2%,-19%,-12%
COc1cc(/C=C/C(=O)c2ccc(Cl)s2)cc(OC)c1O,13µM*,nt,?,?,13µM*
CC(=O)Nc1ccc(NC(=O)C2CCN(c3ccc(C(F)(F)F)cn3)CC2)cc1,13µM*,-67*,10%[46.1 µM],-9%[46.1 µM],-27%
COc1ccc(/C=C/C(=O)Nc2cccc(S(=O)(=O)NC3=NCCCCC3)c2)cc1,?,-5,nt,nt,8%
COc1cc(OC)c(NC(=O)Nc2sc3nc4n(c(=O)c3c2C)CCC(C)CC4)cc1Cl (stereo not drawn),nt,4,nt,0%[46.1 µM],?
COc1ccccc1/C=C/C(=O)c1ccc(NC(C)=O)cc1,?,-102*,11µM*,13µM*,?
CN1CCN(S(=O)(=O)c2ccc(NC(=O)c3ccc([N+](=O)[O-])cc3)cc2)CC1,7%,-62*,29%[46.1 µM],?,14%
Cc1cccc(NC(=O)N2CCc3c(sc4c3CCCC4)C2c2ccc(F)cc2)c1 (stereo not drawn),nt,-7,-11%[46.1 µM],nt,-11%
CCc1ccccc1N(C)S(=O)(=O)c1cc(-c2cc(C)no2)ccc1OC,14µM*,-33,nt,nt,-17%
CC(=O)n1cc(Nc2ccccc2C(=O)O)c2ccccc21,3%,42,11%,10%[46.1 µM],1%
Cn1cccc1/C=C1\SC(=Nc2ccccc2)NC1=O,7.9µM*,2,nt,nt,60%
CCCCNS(=O)(=O)c1cc(-c2nn(C)c(=O)c3ccccc23)ccc1C,?,64,?,?,32%
CCC(C)(C)NC(=O)CSc1nc(Cc2ccccc2)nc2ccccc12,-26%,-72*,-2%[46.1 µM],?,-23%
O=C(Nc1ccc2ccccc2c1)c1ccccc1Cl,nt,8,nt,nt,23%
O=C(c1ccco1)N1CCN(C(=O)c2ccco2)C1=S,?,57,?,?,32µM*
CN1CCN(C2=Cc3ccccc3Sc3cc(F)c(F)cc32)CC1,11µM*,8,?,?,?
Cc1ccc(S(=O)(=O)NC2c3cccc4cccc(c34)C2Sc2n[nH]c(N)n2)cc1 (stereo not drawn),?,-3,-27%,?,1%
CC1CCN(c2oc(-c3cccs3)nc2S(=O)(=O)c2ccc(Cl)cc2)CC1,nt,13,?,-18%[46.1 µM],9%
Cc1cc2c(c(-c3nc4ccccc4s3)c1)OC(CNC(=O)c1occc1C)C2 (stereo not drawn),nt,nt,nt,nt,14%
C/C(=N\NC(=O)c1cc(-c2cccnc2)nc2ccccc12)c1ccc(O)cc1O,4µM*,-94*,6.3µM*,7.1µM*,-14%
CCCNC(=O)C1(C)CCCN(C(=O)COc2ccc(Cl)cc2Cl)C1 (stereo not drawn),nt,-100*,nt,nt,-25%
CCc1ccccc1NC(=O)Nc1ccc2c(c1)N(CC)C(=O)c1ccccc1S2,nt,-84*,3%[46.1 µM],-19%[46.1 µM],-10%
COc1ccc2c(c1)CCc1c(C(=O)Nc3ccccc3C(F)(F)F)noc1-2,nt,25,8%[46.1 µM],?,25%
Cc1cccc(N2C(=O)N3[C@H](c4ccc(Br)cc4)[C@@H]4C(=O)N(C(C)(C)C)C(=O)[C@@H]4[C@]3(C)C2=O)c1,11%,10,nt,nt,-17%
